Targets with a hit are over-represented here; the source holds about 7,900 in all. About 0.6% of all pairs of compound and target were hits.

Sequence of UniProt Q9Y6R0 (Q9Y6R0 whole entry, looked up): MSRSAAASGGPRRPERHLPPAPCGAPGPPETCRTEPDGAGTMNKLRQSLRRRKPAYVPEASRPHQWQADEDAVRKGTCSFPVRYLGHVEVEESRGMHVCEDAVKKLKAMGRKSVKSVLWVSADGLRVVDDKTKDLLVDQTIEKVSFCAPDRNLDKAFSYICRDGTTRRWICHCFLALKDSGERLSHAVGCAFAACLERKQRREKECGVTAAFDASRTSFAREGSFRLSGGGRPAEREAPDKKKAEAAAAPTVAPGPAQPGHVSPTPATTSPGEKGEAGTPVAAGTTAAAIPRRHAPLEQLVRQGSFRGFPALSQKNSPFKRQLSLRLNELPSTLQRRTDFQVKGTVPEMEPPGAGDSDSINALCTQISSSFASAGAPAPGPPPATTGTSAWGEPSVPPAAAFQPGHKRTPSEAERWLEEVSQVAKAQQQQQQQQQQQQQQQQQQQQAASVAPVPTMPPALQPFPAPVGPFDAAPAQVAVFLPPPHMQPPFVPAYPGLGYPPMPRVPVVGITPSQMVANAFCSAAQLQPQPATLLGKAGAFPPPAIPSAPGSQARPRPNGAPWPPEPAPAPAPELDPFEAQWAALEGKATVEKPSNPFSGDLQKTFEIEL
Sequence of UniProt Q9BSU3 (Q9BSU3 whole entry, looked up): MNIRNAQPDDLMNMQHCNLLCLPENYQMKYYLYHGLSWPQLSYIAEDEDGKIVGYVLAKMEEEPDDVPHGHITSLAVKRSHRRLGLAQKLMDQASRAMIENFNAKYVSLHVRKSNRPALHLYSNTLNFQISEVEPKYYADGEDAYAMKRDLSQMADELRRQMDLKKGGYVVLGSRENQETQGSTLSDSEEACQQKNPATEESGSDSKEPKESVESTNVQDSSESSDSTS
Sequence of UniProt Q9H4L5 (Q9H4L5 whole entry, looked up): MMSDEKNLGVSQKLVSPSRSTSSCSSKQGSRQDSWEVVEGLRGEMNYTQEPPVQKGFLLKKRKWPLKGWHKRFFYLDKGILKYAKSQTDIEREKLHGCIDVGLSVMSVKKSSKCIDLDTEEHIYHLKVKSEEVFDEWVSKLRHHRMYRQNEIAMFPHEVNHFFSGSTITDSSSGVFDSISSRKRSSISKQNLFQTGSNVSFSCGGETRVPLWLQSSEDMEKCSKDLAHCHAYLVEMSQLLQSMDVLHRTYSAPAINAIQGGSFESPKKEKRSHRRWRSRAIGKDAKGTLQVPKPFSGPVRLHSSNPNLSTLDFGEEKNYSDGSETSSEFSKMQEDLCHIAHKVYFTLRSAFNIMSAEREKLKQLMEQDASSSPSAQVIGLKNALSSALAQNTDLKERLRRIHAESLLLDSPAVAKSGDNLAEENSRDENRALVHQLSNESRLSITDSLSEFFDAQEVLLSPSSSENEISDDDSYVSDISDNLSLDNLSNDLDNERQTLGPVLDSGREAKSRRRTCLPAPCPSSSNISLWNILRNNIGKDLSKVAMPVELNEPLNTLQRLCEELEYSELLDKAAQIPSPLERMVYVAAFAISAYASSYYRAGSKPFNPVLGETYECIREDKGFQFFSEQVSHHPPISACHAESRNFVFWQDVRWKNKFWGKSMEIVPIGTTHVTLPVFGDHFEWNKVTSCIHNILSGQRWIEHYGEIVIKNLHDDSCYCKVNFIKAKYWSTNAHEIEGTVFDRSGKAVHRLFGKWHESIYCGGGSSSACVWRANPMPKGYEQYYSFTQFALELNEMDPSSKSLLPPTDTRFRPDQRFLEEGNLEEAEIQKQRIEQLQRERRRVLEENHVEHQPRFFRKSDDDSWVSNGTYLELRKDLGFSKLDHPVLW
Sequence of MTHFD1, A0A384N5Y3 (A0A384N5Y3 whole entry, looked up): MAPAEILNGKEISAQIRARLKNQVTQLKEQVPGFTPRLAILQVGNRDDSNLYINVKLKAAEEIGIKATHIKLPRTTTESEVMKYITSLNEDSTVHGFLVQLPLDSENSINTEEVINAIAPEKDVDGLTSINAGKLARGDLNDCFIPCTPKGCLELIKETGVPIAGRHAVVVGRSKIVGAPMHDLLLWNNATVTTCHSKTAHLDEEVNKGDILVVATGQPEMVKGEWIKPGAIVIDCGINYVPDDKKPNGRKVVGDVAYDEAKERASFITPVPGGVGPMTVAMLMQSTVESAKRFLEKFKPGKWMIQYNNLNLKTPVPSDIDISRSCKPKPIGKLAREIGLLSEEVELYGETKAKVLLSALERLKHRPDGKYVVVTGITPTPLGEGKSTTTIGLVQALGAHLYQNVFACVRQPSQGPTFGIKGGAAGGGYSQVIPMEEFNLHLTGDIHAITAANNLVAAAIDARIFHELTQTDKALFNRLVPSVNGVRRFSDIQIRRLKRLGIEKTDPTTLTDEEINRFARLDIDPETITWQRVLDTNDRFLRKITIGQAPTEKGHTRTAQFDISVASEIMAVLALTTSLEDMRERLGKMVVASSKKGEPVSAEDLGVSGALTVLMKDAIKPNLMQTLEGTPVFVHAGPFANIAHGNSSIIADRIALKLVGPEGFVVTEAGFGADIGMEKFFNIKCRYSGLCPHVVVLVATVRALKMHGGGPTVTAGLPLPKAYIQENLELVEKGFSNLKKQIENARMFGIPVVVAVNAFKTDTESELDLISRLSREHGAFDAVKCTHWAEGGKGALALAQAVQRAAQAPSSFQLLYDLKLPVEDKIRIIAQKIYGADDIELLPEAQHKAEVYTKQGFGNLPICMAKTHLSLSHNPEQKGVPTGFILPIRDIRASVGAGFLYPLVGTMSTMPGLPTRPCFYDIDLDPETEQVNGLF
Sequence of UniProt Q8NI08 (Q8NI08 whole entry, looked up): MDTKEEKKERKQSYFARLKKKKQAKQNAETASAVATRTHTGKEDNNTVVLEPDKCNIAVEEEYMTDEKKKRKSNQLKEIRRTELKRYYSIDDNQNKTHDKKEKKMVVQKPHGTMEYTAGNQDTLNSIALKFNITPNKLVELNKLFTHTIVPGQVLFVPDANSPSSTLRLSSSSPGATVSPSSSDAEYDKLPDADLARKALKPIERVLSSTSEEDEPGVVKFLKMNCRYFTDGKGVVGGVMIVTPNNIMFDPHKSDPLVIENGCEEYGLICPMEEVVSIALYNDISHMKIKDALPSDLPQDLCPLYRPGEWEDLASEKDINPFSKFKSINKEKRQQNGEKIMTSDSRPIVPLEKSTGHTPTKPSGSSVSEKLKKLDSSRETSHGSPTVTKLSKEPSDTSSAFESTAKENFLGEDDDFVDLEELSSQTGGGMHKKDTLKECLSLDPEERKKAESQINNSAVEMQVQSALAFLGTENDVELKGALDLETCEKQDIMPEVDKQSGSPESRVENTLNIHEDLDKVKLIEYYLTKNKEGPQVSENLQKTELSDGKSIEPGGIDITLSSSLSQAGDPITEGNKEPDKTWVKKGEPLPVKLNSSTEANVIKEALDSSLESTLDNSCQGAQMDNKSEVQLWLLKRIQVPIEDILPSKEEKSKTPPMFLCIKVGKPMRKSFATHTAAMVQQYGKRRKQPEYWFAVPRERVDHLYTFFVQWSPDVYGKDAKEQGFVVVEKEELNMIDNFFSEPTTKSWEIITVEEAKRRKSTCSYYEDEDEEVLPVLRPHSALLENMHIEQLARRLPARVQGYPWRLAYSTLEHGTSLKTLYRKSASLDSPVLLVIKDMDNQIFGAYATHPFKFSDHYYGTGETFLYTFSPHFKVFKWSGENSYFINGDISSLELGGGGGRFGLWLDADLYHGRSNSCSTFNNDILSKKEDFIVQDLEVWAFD
Sequence of UniProt Q9Y2X3 (Q9Y2X3 whole entry, looked up): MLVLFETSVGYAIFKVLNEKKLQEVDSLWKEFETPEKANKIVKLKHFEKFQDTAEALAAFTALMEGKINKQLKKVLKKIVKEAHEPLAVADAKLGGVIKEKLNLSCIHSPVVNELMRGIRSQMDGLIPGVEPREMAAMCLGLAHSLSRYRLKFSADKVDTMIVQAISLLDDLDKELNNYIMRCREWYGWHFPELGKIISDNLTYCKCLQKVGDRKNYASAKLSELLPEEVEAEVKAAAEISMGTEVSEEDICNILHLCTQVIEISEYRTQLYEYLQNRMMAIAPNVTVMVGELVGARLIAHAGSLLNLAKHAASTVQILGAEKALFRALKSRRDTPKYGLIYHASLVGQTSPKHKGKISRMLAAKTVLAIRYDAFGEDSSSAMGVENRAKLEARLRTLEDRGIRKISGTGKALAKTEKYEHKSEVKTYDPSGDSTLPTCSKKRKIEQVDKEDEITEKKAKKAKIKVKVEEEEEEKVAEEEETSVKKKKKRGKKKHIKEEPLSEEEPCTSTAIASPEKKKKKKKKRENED
Sequence of UniProt Q8WUY8 (Q8WUY8 whole entry, looked up): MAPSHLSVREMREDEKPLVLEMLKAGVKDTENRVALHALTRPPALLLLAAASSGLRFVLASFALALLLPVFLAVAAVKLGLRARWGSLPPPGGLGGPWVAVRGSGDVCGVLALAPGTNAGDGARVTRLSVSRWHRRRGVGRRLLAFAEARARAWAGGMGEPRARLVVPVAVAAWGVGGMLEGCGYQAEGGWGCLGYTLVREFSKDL
Sequence of UniProt Q9H019 (Q9H019 whole entry, looked up): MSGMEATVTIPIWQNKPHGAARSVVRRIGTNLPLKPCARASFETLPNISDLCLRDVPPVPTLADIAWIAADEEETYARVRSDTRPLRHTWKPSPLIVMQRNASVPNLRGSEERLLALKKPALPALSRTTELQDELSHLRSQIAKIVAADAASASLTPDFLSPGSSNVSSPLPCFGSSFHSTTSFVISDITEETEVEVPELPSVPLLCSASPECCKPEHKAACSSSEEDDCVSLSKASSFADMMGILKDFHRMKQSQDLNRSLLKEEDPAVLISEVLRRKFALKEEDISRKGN
Sequence of UniProt P03886 (P03886 whole entry, looked up): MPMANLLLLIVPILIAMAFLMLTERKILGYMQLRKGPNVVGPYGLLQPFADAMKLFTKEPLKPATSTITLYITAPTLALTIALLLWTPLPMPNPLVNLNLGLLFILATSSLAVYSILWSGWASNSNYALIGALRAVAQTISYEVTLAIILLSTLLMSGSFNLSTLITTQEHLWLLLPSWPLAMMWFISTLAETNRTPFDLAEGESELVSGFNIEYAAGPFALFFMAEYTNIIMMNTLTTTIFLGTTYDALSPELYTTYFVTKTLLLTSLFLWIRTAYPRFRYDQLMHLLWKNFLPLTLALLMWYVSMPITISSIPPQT

Compound in one test: CCCCN(Cc1ccc(C(=O)NO)cc1)C(=O)Nc1ccccc1 [Nexturastat A]
The experiment in a line: log2 fold change, soluble protein after heating vs DMSO (PISA); higher = thermal stabilisation; K562 cells, 10 uM, 30 min; active = over 0.2 and 3.5 SD of the protein, either way, in both replicates (recomputed). In short, it runs like this:
(§1)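 Values are thermal stability changes relative to control samples and are taken from duplicates. They are stated as log2 fold changes. Before quantification by TMTpro 16plex LC-MS/MS with equalised channel sums, K562 cells at 2×10^6 cells/mL were treated with 10 μM compound for 30 min, heated in aliquots for 3 min across 48°C-58°C, pooled, extracted in PBS with 0.5% NP-40 at 4°C, and centrifuged at 21,000xg for 90 min to give the soluble supernatant.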
In the case of NME7 (UniProt Q9Y5B8), the log2 fold change is 0.024 (inactive).
For the target MPHOSPH8 isoform 2 (UniProt Q99549), the log2 fold change is -0.013 (inactive).
The same measure, in the same setting: as for MTFR1L (UniProt Q9H019), the figure is -0.027 (inactive); as for NME2P1 (UniProt O60361), -0.164 (inactive).
The same measure, in the same setting: the result for MON1A (UniProt Q86VX9) reads 0.015 (inactive); that for NCOA7 (UniProt Q8NI08), 0.012 (inactive); that for NCK1 (UniProt P16333), 0.12 (inactive).
Consider NAT14 (UniProt Q8WUY8), for which the log2 fold change was 0.227 (inactive).
Still for that read-out and setting: as for NUMBL (UniProt Q9Y6R0), the figure is 0.121 (inactive).
Same read-out and setting: as for NDFIP1 (UniProt Q9BT67), the figure is 0.048 (inactive); as for PACS1 (UniProt Q6VY07), 0.023 (inactive); as for NPC1 (UniProt O15118), -0.041 (inactive).
On the same count and under the same terms, the result for MRPS21 (UniProt P82921) reads 0.093 (inactive).
With MRPS16 (UniProt Q9Y3D3), the log2 fold change is 0.124 (inactive).
Take NOP58 (UniProt Q9Y2X3): the log2 fold change is 0.161 (inactive).
With MLX (UniProt Q9UH92), the log2 fold change was 0.009 (inactive).
Same read-out and setting: the result for OSBPL3 (UniProt Q9H4L5) reads 0.471 (inactive); that for NUDT7 (UniProt P0C024), 0.014 (inactive).
Still for that read-out and setting: as for OPHN1 (UniProt O60890), the figure is -0.12 (inactive); as for MTHFD1, A0A384N5Y3, 0.013 (inactive).
Regarding NAA11 (UniProt Q9BSU3), the log2 fold change is -0.016 (inactive).
In the case of NECTIN2 isoform 2 (UniProt Q92692), the log2 fold change is 0.17 (inactive).
Take MRPL46 (UniProt Q9H2W6): the log2 fold change was 0.076 (inactive).
Same read-out and setting: the result for MRPS33 (UniProt Q9Y291) reads 0.098 (inactive); that for MT-ND1 (UniProt P03886), 0.021 (inactive).
Regarding MRPS26 (UniProt Q9BYN8), the log2 fold change was 0.075 (inactive).
Same read-out and setting: as for NEK3 (UniProt P51956), the figure is -0.033 (inactive).

Compound in the next test: CCCS(=O)(=O)Nc1ccc(F)c(C(=O)c2c[nH]c3ncc(-c4ccc(Cl)cc4)cc23)c1F [vemurafenib]
Described as above. A digest of the protocol: as §1
For NFYB (UniProt P25208), the log2 fold change was 0.026 (inactive).
Still for that read-out and setting: the result for NME7 (UniProt Q9Y5B8) reads -0.037 (inactive); that for MPHOSPH8 isoform 2 (UniProt Q99549), -0.02 (inactive).
Take NPM3 (UniProt O75607): the log2 fold change is -0.04 (inactive).
Still for that read-out and setting: the result for MTFR1L (UniProt Q9H019) reads 0.048 (inactive).
The same measure, in the same setting: the result for NME2P1 (UniProt O60361) reads 0.038 (inactive); that for NCOA7 (UniProt Q8NI08), 0.008 (inactive).
Turning to NCK1 (UniProt P16333), the log2 fold change is 0.031 (inactive).
In the case of PAFAH2 (UniProt Q99487), the log2 fold change is 0.093 (inactive).
The same measure, in the same setting: as for NAT14 (UniProt Q8WUY8), the figure is 0.054 (inactive); as for NUMBL (UniProt Q9Y6R0), -0.144 (inactive); as for NDFIP1 (UniProt Q9BT67), 0.268 (inactive).
NA isoform 3 (UniProt Q4G0T1): the log2 fold change is 0.005 (inactive).
Same read-out and setting: the result for PACS1 (UniProt Q6VY07) reads 0.021 (inactive); that for NPC1 (UniProt O15118), 0.007 (inactive).
The same measure, in the same setting: the result for MRPS21 (UniProt P82921) reads 0.079 (inactive); that for MRPS16 (UniProt Q9Y3D3), -0.014 (inactive); that for NOP58 (UniProt Q9Y2X3), 0.046 (inactive).
Same read-out and setting: the result for MYLK (UniProt Q15746) reads 0.081 (inactive); that for OSBPL3 (UniProt Q9H4L5), -0.267 (inactive).
For MTHFD1, A0A384N5Y3, the log2 fold change is 0.088 (inactive).
NAA11 (UniProt Q9BSU3): the log2 fold change is 0.145 (inactive).
Still for that read-out and setting: the result for NECTIN2 isoform 2 (UniProt Q92692) reads 0.033 (inactive); that for MRPL46 (UniProt Q9H2W6), -0.061 (inactive); that for MRPS33 (UniProt Q9Y291), 0.023 (inactive).
The same measure, in the same setting: as for MT-ND1 (UniProt P03886), the figure is 0.168 (inactive).
Same read-out and setting: as for NCBP2AS2 (UniProt Q69YL0), the figure is -0.039 (inactive); as for MRPS26 (UniProt Q9BYN8), -0.004 (inactive).
Take MRFAP1 (UniProt Q9Y605): the log2 fold change is -0.148 (inactive).
Same read-out and setting: as for ORC5 (UniProt O43913), the figure is 0.058 (inactive); as for NEK3 (UniProt P51956), 0.089 (inactive).

Compound in another test: CCCS(=O)(=O)Nc1ccc(F)c(C(=O)c2c[nH]c3ncc(Cl)cc23)c1F
The description is as above. A digest of the protocol: as §1
For the target NFYB (UniProt P25208), the log2 fold change was 0.025 (inactive).
The same measure, in the same setting: the result for NME7 (UniProt Q9Y5B8) reads 0.081 (inactive).
The same measure, in the same setting: as for MPHOSPH8 isoform 2 (UniProt Q99549), the figure is -0.1 (inactive).
On the same count and under the same terms, the result for NPM3 (UniProt O75607) reads 0.041 (inactive).
Take MTFR1L (UniProt Q9H019): the log2 fold change was 0.116 (inactive).
The same measure, in the same setting: as for NA, A0A2R8Y3M9, the figure is -0.086 (inactive); as for NME2P1 (UniProt O60361), -0.043 (inactive); as for MON1A (UniProt Q86VX9), -0.011 (inactive).
On the same count and under the same terms, the result for NCOA7 (UniProt Q8NI08) reads -0.005 (inactive); that for NCK1 (UniProt P16333), 0.116 (inactive).
In the case of PAFAH2 (UniProt Q99487), the log2 fold change was -0.015 (inactive).
With NAT14 (UniProt Q8WUY8), the log2 fold change was -0.051 (inactive).
Still for that read-out and setting: the result for NUMBL (UniProt Q9Y6R0) reads -0.005 (inactive); that for NA isoform 3 (UniProt Q4G0T1), -0.077 (inactive).
On the same count and under the same terms, the result for PACS1 (UniProt Q6VY07) reads 0.023 (inactive); that for NPC1 (UniProt O15118), -0.019 (inactive).
Same read-out and setting: the result for MRPS21 (UniProt P82921) reads 0.132 (inactive).
MRPS16 (UniProt Q9Y3D3): the log2 fold change was 0.062 (inactive).
On the same count and under the same terms, as for NOP58 (UniProt Q9Y2X3), the figure is 0.041 (inactive); as for MYLK (UniProt Q15746), -0.01 (inactive).
Same read-out and setting: as for MLX (UniProt Q9UH92), the figure is 0.008 (inactive).
The same measure, in the same setting: as for OSBPL3 (UniProt Q9H4L5), the figure is -0.09 (inactive); as for MTHFD1, A0A384N5Y3, 0.058 (inactive); as for NAA11 (UniProt Q9BSU3), -0.067 (inactive).
Regarding MRPL46 (UniProt Q9H2W6), the log2 fold change was -0.006 (inactive).
Still for that read-out and setting: the result for MRPS33 (UniProt Q9Y291) reads 0.073 (inactive).
The same measure, in the same setting: the result for MT-ND1 (UniProt P03886) reads 0.208 (inactive); that for NCBP2AS2 (UniProt Q69YL0), 0.037 (inactive); that for NCOA5 (UniProt Q9HCD5), -0.096 (inactive).
The same measure, in the same setting: the result for MRPS26 (UniProt Q9BYN8) reads 0.049 (inactive); that for MRFAP1 (UniProt Q9Y605), 0.046 (inactive).
Turning to ORC5 (UniProt O43913), the log2 fold change is 0.058 (inactive).
Still for that read-out and setting: the result for NEK3 (UniProt P51956) reads -0.123 (inactive).
